This is an account of results in PubChem BioAssay AID1347147 (National Center for Advancing Translational Sciences (NCATS), 2019).

Results filed as inconclusive are left out. Entries that show only a call come without a potency. Activity calls are given as the source filed them. Calls follow the shape of the dose curve; as a rule, active = well fitted inhibition curve with a large enough effect; inconclusive = small, poorly fitted or top-dose-only effect; inactive = no such curve, though single readings can be large or run the other way.
Potency is read from the fitted curve at half-maximal effect.

This test deals with N-terminal Xaa-Pro-Lys N-methyltransferase 1 (Homo sapiens) (UniProt Q9BV86). Put plainly: qHTS Assay for Inhibitors of N-terminal methyltransferase 1 (NTMT1): MTaseGlo Confirmatory Screen, Round 2. As to conditions: NTMT1 enzyme, MTase-Glo SAH luminescence; series mostly up to 57.4 µM. Put shortly: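 Luminescent MTase-Glo readout of SAH formed in 30 min at RT by 125 nM NTMT1, 100 µM SAM and 1 µM SPKRIA substrate, after ~15 min compound preincubation. Percent inhibition versus no-enzyme and DMSO controls was Hill-fitted.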
Sequence of N-terminal Xaa-Pro-Lys N-methyltransferase 1 (Homo sapiens) (Q9BV86 whole entry, looked up): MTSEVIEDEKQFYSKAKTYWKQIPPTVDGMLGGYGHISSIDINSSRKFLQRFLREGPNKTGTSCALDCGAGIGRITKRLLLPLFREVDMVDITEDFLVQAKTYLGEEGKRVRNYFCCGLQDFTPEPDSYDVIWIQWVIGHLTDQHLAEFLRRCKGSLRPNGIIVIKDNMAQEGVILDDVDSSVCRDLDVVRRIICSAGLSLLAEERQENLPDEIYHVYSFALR
On the technique in general: Quantitative high-throughput screening tests each substance at several concentrations.
As for `Nc1nc(=S)c2ncn([C@H]3O[C@@H](CO)[C@@H](O)[C@@H]3O)c2[nH]1`, the Potency result is “inactive”.
On to `O=S(=O)(c1cccc2c(Cl)cccc12)N1CCCNCC1`, for which the Potency entry is “inactive”.
Consider `CC(=O)/C=C1\C(=O)N(C)c2ccccc21`, for which the Potency entry was “inactive”.
Take `OCCNc1ncnc2c1ncn2[C@@H]1O[C@@H](CO)[C@H](O)[C@@H]1O`: the Potency entry is “inactive”.
For the compound `COc1ccc(C(=O)/C(Cc2cc(OC)c(OC)c(OC)c2)=C(\C(=O)O)c2ccc3c(c2)OCO3)cc1`, the Potency entry was “inactive”.
Consider `CCC(=O)c1ccc2c(c1)N(CCCN(C)C)c1ccccc1S2`, for which the Potency entry was “inactive”.
As to `N#C/C(=C\c1ccc(O)c(O)c1)C(=O)Nc1ccccc1`, the Potency result was “inactive”.
For `COc1cc2nc(N3CCCN(C)CC3)nc(NC3CCNCC3)c2cc1OC` the value was “inactive”; for `COc1cc2nc(N3CCCN(C)CC3)nc(N3CCN(C)CC3)c2cc1OC`, “inactive”.
For `CC[n+]1c(/C=C/C=C2/N(C)c3ccccc3C2(C)C)sc2ccccc21` the value was 14.1 µM (active).
Regarding `Nc1nc2ccc(Cl)cc2c2nc(-c3ccco3)nn12`, the Potency entry is “inactive”.
Consider `Nc1nc(Cl)nc2c1ncn2[C@@H]1O[C@H](CO)[C@@H](O)[C@@H]1F`, for which the Potency entry is “inactive”.
Regarding `O=C1Cc2c([nH]c3ccc(Br)cc23)-c2ccccc2N1`, the Potency result is “inactive”.
For `N.N.N.N.N.N.N.N.N.N.N.N.N.N.O.O.[Ru+4].[Ru+5].[Ru+5]` the value was 31.6 µM (active).
Turning to `Oc1ccc(C2CNCc3sccc32)cc1O` (stereo not drawn), the Potency entry was “inactive”.
Regarding `CCCCNc1ccc(C(=O)OCCN(C)C)cc1`, the Potency entry was “inactive”.
In the case of `OC[C@H]1O[C@@H](n2cnc3c(NCc4ccco4)ncnc32)[C@H](O)[C@@H]1O`, the Potency result was “inactive”.
Consider `O=C(Nc1ccc([N+](=O)[O-])cc1Cl)c1cc(Cl)ccc1O`, for which the Potency result is “inactive”.
The value for `Cc1ccc(S(=O)(=O)/C=C/C#N)cc1` was “inactive”; that for `O=C1c2c(O)ccc(O)c2C(=O)c2c(NCCNCCO)ccc(NCCNCCO)c21` was 31.6 µM (active); that for `Oc1ccc2ccccc2c1SSc1c(O)ccc2ccccc12` was “inactive”.
Consider `N#CC(C#N)=C(N)/C(C#N)=C/c1ccc(O)cc1`, for which the Potency entry was “inactive”.
Turning to `O=c1cc(-c2ccccc2)oc2c(O)c(O)ccc12`, the Potency result is “inactive”.
As to `C=CCN1CCc2c(cc(O)c(O)c2Br)[C@@H](c2ccccc2)C1`, the Potency entry was “inactive”.
`CC(=O)c1ccc2c(c1)N(CCCN(C)C)c1ccccc1S2`: the Potency entry was “inactive”.
In the case of `CC1=C(\C=C/C(C)=C/C=C\C(C)=C\C(=O)O)C(C)(C)CCC1`, the Potency entry is “inactive”.
Turning to `CCC(CC)n1ccc2c(C(=O)NCc3c(C)cc(C)[nH]c3=O)cc(C#N)cc21`, the Potency entry is “inactive”.
As to `Oc1cc(O)c2c(c1)O[C@H](c1ccc(O)c(O)c1)[C@@H](O)C2`, the Potency result is “inactive”.
Regarding `OCCN1CCN(CC/C=C2/c3ccccc3Sc3ccc(C(F)(F)F)cc32)CC1`, the Potency entry is “inactive”.
Consider `CC[C@H](C)n1cc(C)c2c(C(=O)NCc3c(C)cc(C)[nH]c3=O)cc(-c3ccc(N4CCNCC4)nc3)cc21`, for which the Potency entry was “inactive”.
For `Cc1cc2nc3c(=O)[nH]c(=O)nc-3n(C[C@H](O)[C@H](O)[C@H](O)COP(=O)(O)OP(=O)(O)OC[C@H]3O[C@@H](n4cnc5c(N)ncnc54)[C@H](O)[C@H]3O)c2cc1C` the value was “inactive”; for `Cc1cc2c(cc1Cl)N(C(=O)Nc1ccc(Oc3cccnc3C)nc1)CC2`, “inactive”; for `Brc1c(Br)c(Br)c2[nH]cnc2c1Br`, “inactive”.
Regarding `CSc1nc(N)c2ncn([C@@H]3O[C@H](COP(=O)(O)OP(=O)(O)O)C(O)[C@H]3O)c2n1` (stereo partly drawn), the Potency is 20 µM (active).
Take `CCn1nc(C(=O)O)c(=O)c2cc3c(cc21)OCO3`: the Potency entry is “inactive”.
Turning to `CCOC(=O)c1cnc2c(cnn2CC)c1NN=C(C)C`, the Potency result is “inactive”.
As for `C[C@](Cc1ccc(O)c(O)c1)(NN)C(=O)O`, the Potency entry was “inactive”.
For `c1ccc(CN2CCC3(CCCc4ccccc43)CC2)cc1` the value was “inactive”.
